Results as given in PubChem BioAssay (NCATS).
Records with an inconclusive call do not appear. Where a call stands in place of a potency, no number is given. Activity calls are given as the source filed them. Calls follow the shape of the dose curve; as a rule, active = well fitted cell-killing curve with a large enough effect; inconclusive = small, poorly fitted or top-dose-only effect, or effect the other way; inactive = flat fitted curve, though single readings scatter.

What was measured:
Assay in all cases: Primary qHTS to identify gynecologic anti-cancer compounds using libraries of approved drugs and bioactive compounds (AID 1345084); also: nearly all actives have a fitted effect of over 55% in size
Conditions in all cases: Gynecologic cancer cell panel viability, ATPlite luminescence, 48 h; series mostly up to 57.5 µM
PA-1 = test system: PA-1
How it was run: (§1)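 ATP-based viability (ATPlite), 1,000 cells/well, 16 h pre-incubation, 48 h compound at 37 C, 5% CO2, 15 min RT before read.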

SKOV3 = test system: SKOV3
How it was run: as §1

Tov-21-G = test system: Tov-21-G
How it was run: as §1

Tov112D = test system: Tov112D
How it was run: as §1
Potency is read from the fitted curve at half-maximal effect.

SMILES | Potency (PA-1) | Potency (SKOV3) | Potency (Tov-21-G) | Potency (Tov112D)
COCC(=O)NC/C=C/c1ccc2ncnc(Nc3ccc(Oc4ccc(C)nc4)c(C)c3)c2c1 | inactive | 31.6 µM (active) | inactive | inactive
CN1CC[C@@H](c2c(O)cc(O)c3c(=O)cc(-c4ccc(C(F)(F)F)cc4Cl)oc23)[C@@H]1CO | inactive | inactive | inactive | inactive
CCCSc1nc(N[C@@H]2C[C@H]2c2ccc(F)c(F)c2)c2nnn([C@@H]3C[C@H](OCCO)[C@@H](O)[C@H]3O)c2n1 | inactive | inactive | inactive | inactive
CC/C(C)=C/C(=O)OC1C(OC2(C)CCC3C(C4C(C)CCC42)C3(C)C)OC(C)C(O)C1O (configuration not stated) | inactive | inactive | inactive | inactive
COc1ccc(NC(=O)c2ccc(C(=N)N(C)C)cc2)c(C(=O)Nc2ccc(Cl)cn2)c1 | inactive | inactive | inactive | inactive
O=C(NC1CCC1)c1ccc(C#Cc2cccc(F)c2)nc1 | inactive | inactive | inactive | inactive
CC(C)c1c(O)ccc2c1CC[C@H]1C(C)(C)CCC[C@]21C | inactive | inactive | inactive | inactive
COc1nc2ccc(Br)cc2cc1[C@@H](c1ccccc1)[C@@](O)(CCN(C)C)c1cccc2ccccc12 | inactive | inactive | inactive | inactive
CC(=O)O[C@H]1[C@@]2(O)C[C@H](C)[C@H](OC(=O)c3ccccc3)[C@@H]2[C@@H](OC(=O)CO)[C@]2(OC(C)=O)C[C@H]3C(=O)C(C)(C)C[C@@H]3[C@@]1(C)[C@H]2OC(C)=O | inactive | inactive | inactive | inactive
COC(=O)c1sccc1S(=O)(=O)Nc1ccc(Nc2ccccc2)cc1OC | inactive | inactive | inactive | inactive
Clc1cccc(COc2cncc(N3CCNCC3)n2)c1 | inactive | inactive | inactive | inactive
C1=Cc2ccccc2C(=C2CCN(CCCCc3nn[nH]n3)CC2)c2ccccc21 | inactive | inactive | inactive | inactive
CCCCCCOC(=O)/N=C(\N)c1ccc(NCc2nc3cc(C(=O)N(CCC(=O)OCC)c4ccccn4)ccc3n2C)cc1 | inactive | inactive | inactive | inactive
N#Cc1ccc(Nc2nc(-c3ccc(O)cc3O)cs2)cc1C(F)(F)F | 8.91 µM (active) | 8.91 µM (active) | 5.01 µM (active) | 7.94 µM (active)
CC(=O)O[C@@H]1CC2C(C)(C)C(=O)C=C[C@]2(C)C2CC[C@@]3(C)[C@H](c4ccoc4)OC(=O)[C@H]4O[C@]43[C@@]21C (some centres not stated) | inactive | inactive | inactive | inactive
CC(=O)NC[C@H]1CN(c2ccc(N3CCSCC3)c(F)c2)C(=O)O1 | inactive | inactive | inactive | inactive
C#CCNCc1cc2cc(OCc3ccccc3)ccc2[nH]1 | inactive | inactive | inactive | inactive
CC1=CC2/C=C(\C)CCC3OC(C)(C)OC3CCC(=O)C23C(=O)NC(CC(C)C)C3C1C (configuration not stated) | inactive | inactive | inactive | inactive
Cc1nc2c(C(F)(F)F)cccc2nc1-c1ccc(-c2cccc(S(C)(=O)=O)c2)cc1 | inactive | inactive | inactive | inactive
CCC/C=C\C=C/CCc1cc(O)c([C@@H]2O[C@H](CO)[C@@H](O)[C@H](O)[C@H]2O)c(O)c1C(=O)OC | inactive | inactive | inactive | inactive
FC(F)(F)c1ccccc1-c1cc(C(F)(F)F)c2nc(C3=NOC4(CCCCC4)C3)[nH]c2c1 | inactive | inactive | inactive | inactive
CC(=O)O[C@H]1CC[C@]2(C)[C@H]3CC[C@]4(C)Oc5oc(C)cc(=O)c5C[C@H]4[C@]3(C)CC[C@H]2C1(C)C | inactive | inactive | inactive | inactive
O=C(c1ccc(Cl)cc1)N1CCN(c2ccnc3cc(Cl)ccc23)CC1 | inactive | inactive | inactive | inactive
COC1=CC(=O)C=C(C)C12Oc1c(Cl)c(OC)cc(OC)c1C2=O (configuration not stated) | inactive | inactive | inactive | inactive
COC(CCc1ccc(O)cc1)CC(=O)CCc1ccc(O)cc1 (configuration not stated) | inactive | inactive | inactive | inactive
COc1ccc(Sc2ccc(NC(=O)c3ccccc3Cl)cc2C#N)cc1 | inactive | inactive | inactive | inactive
C=C1CC2OC(=O)C(=C)C2C(O)/C=C(\C)CCC1O (configuration not stated) | inactive | inactive | inactive | inactive
C=C1/C(=C/C=C2\CCC[C@@]3(C)C2CCC3[C@H](C)/C=C/[C@@H](O)C2CC2)C[C@@H](O)C[C@@H]1O (some centres not stated) | inactive | inactive | inactive | inactive
